Results: the supplement of paper PMC6555819

These sequences were tested on VDR:RXRa (NR concentration 270 nM, RXRa partner concentration 90 nM) (assay: PBM binding z-score (relative to random genomic background probes); higher = stronger binding; sequences stand for … in GC…GCGATTGACAGCGTAGAATGAAGG).
Experimental: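 Protein-binding microarray (Agilent 4x180K custom design, double-stranded 60-nt probes: 5' GC cap, 34-nt variable region, 24-nt constant primer region; full probe sequence given). Purified or IVT nuclear receptor:RXRα heterodimers (3:1 NR:RXRα, mostly 270:90 nM) or homodimers were incubated for 1 h in PBS with 2% milk and no ligand, then detected with Alexa488 antibodies. Fluorescence from o1-orientation probes (~5 replicates averaged) was converted to z-scores against 500 random hg19 background probes. Variable regions are seed direct-repeat (DR0–DR5) sites, all their single-nucleotide variants and half-site ablations.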
GCGACTGGAGCATCAGCAGGTTACCATAACTTAA showed a PBM binding z-score of -0.345.
With CGTCCAAGGTCAGCCGGTCAGTGAAAGCGACGTG the PBM binding z-score was 3.32.
With GCCAGTTGGTCAGTAAAAGGTCACACACCGGTCG the PBM binding z-score was 3.94.
Sequence TCTCGGAGGACACGTAAGGTCAGAGCTCGACATC has a PBM binding z-score of 2.69.
For GCGACTGGGGCATCAGCAGGTTAGCATAACTTAA, the PBM binding z-score was -0.526.
CCTACTGGGCCATTCAGAGGTGATTGATCATATG gave a PBM binding z-score of -0.104.
For CCGACTGGGGCAGAACGGTTACCATACCATCCGG, the PBM binding z-score was -0.643.
ATCGAAAGATCGACGAGGTGAGTATACACCGTTT showed a PBM binding z-score of 0.0445.
CGTCTAAGGTCAGAGAGGTCAGTGAATGCCGAGT was tested, and the PBM binding z-score was 7.63.
CCTTACGGGTCACTGACAGGTTATGGCATTTGGA was tested, and the PBM binding z-score was 3.75.
With ATCTCTCGGTAACCAAGTTCAGTGAATGCCGAAC the PBM binding z-score was 2.72.
ATTCCAAGGTGATCGTGAGGTCGTTGATACTAAC gave a PBM binding z-score of 3.31.
Work on TCTCGGAGGACACGAATGTCAGAGCTTTCCAGAG yielded a PBM binding z-score of -0.117.
Sequence CGAACGAGGGCATTAGTTGATAGCAAATGCCGAT has a PBM binding z-score of 0.658.
CGAACTAGGTCATTGACAAGACAGTGAATAGTAA gave a PBM binding z-score of 1.89.
With AATACAGGGTCACAAGGCCAGAGTAGGTACGAAT the PBM binding z-score was 4.82.
In the case of CTCGAAAAGTCGTGCTCAGGTGAGTATACCAAAC, the PBM binding z-score is reported as -0.141.
With ATCTCTAGGTAAAGATAGTTCAGGGAATGCAAAT the PBM binding z-score was 0.786.
In the case of CCGACTCGGGCAAAGGTTACCATACTCAGTACGA, the PBM binding z-score is reported as 1.33.
With GCGACTGGGGCGAAGCAGGTTACCATAAGGTTGG the PBM binding z-score was -0.549.
Sequence ATATGTAGGTTAAGGGTAATTCAGGTTGGTTCGC has a PBM binding z-score of 1.61.
CCGACTGGGTCATAAGGTTACCATAAGCCAGCCC showed a PBM binding z-score of 2.81.
TTACCAAGGTGAGCTGAGCTCGTTGATCCAACTC gave a PBM binding z-score of -0.427.
TCATATAGATAAAAGGTGAAAGTCGGTGTGGTAA was tested, and the PBM binding z-score was 1.35.
AATACAGGGTCATCGTAGGGCAGAGTACGCACAG gave a PBM binding z-score of 5.71.
In the case of TCCGACAGGTGAAGGTAACTCAGGTACGCAGTCG, the PBM binding z-score is reported as 0.225.
GGTACGAGGGCAAGTTGATAGCAGAGTTTGATGG gave a PBM binding z-score of 1.11.
For ATCGAAAGGGCGAGGTGAGTATAGAGAAAGGGAA, the PBM binding z-score was 0.361.
CCAGACAGGTGAAAGTTAACTCAGTCTGGTACGC gave a PBM binding z-score of 0.0177.
GCTTACGAGTCAAAGGTTATAGCATGAATAGAAT showed a PBM binding z-score of 2.16.
ATATGTAGGTTGTCGGGTCATTCAGTTTGCGCAT gave a PBM binding z-score of 5.
Sequence TTATATAGGTAAACAGGTGAAAGTCCGTAAGTTA has a PBM binding z-score of 0.869.
TCAGACATGTGAAGGTAACTCAGGTACGCAGTCG gave a PBM binding z-score of 0.627.
GATACAGGGTCAAAGCCAGAGTACGCGTATTGAT showed a PBM binding z-score of 4.5.
In the case of GCGACTGGGGAAAAGCAGGTTACCATAAGGTTGG, the PBM binding z-score is reported as -0.273.
With GGAACGAGGGCAAGTTGATAGAAGAGTTTGATGG the PBM binding z-score was 0.975.
With TAGCCTAGGTCATTCAGGGGCCAGTTTAGAAAGC the PBM binding z-score was 3.16.
TCTTGTAAATCAATAGAGGTTAAGAAAGTGCGCT showed a PBM binding z-score of 1.98.
GCTATTAGTTGAAAGGGTAACCGAATGATTCTCG gave a PBM binding z-score of 0.289.
For GCTGCTAGGTCAGGTTGATCAGCTAACGGGTACG, the PBM binding z-score was 0.431.
